Source: PubChem (National Center for Advancing Translational Sciences (NCATS))
Compounds with a hit are over-represented: about 5.7% of the library has one in this group of screens.
PI4K2A inh: PI4K2A (human) kinase inhibition; Q9BTU6; purified PI4K2A, ADP-Glo luminescence, 1 h; hits give low values; activity change, negative = inhibition, % at 76.9 µM; hit rate 0.13% among 420,000; in the data active = activity change below about -50%; inconclusive = mostly about -30% to -49%
Target sequence (Q9BTU6 whole entry, looked up): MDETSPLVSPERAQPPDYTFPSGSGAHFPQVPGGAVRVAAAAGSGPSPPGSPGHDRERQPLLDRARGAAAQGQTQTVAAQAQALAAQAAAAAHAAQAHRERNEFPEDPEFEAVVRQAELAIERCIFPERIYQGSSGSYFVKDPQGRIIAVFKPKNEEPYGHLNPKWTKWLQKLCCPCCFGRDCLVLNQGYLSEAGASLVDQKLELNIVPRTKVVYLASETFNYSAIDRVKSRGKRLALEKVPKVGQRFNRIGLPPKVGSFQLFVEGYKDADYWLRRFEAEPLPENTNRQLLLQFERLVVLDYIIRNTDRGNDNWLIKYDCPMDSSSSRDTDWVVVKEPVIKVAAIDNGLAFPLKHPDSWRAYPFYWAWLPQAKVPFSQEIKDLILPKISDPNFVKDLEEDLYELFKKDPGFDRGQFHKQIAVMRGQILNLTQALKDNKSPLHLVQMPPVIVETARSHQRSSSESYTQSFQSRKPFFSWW
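ADP-Glo luminescence measured ADP generated by PI4K2A enzyme (4 ug/mL before mixing) with 1.2 mM PI substrate (pre-mix) and 300 microM ATP (pre-mix). Tris pH7.5 buffer with MgCl2, Triton X-100; 1 h reaction at ambient temperature.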
Nrf2 block: Nrf2 pathway inhibition; A549 ARE-Fluc reporter, luciferase luminescence, 18-24 h; Potency, µM (highest dose often 46 µM), most hits filed as inhibitors; hit rate 2.1% among 360,000; also: nearly all actives have a fitted effect of over 60% in size
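Quantitative HTS in A549 cells stably bearing an antioxidant response element-firefly luciferase construct. Inhibition of Nrf2-driven transcription was scored by luminescence after 18-24 h of compound exposure at 37 °C.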
Giardia killer: kills Giardia lamblia; Giardia lamblia trophozoite viability; hit rate 0.15% among 340,000; activity change, % at 7.66 µM, hits read low; in the data active = activity change below about -80%; inconclusive = between about -30% and that limit;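 also: parasites exposed to compound for two days anaerobically before the ATP read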
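Viability, read as ATP luminescence: trophozoites at 100 cells/well, compound added, 48 hrs anaerobic at 37 deg C, then 15-30 min room-temperature development before reading.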
A549 tox-1: counter-screen for Nrf2 inhibitors: cytotoxicity in A549 cells. hit rate 0.16% among 390,000. AID 504648. Potency, µM (highest dose often 46 µM), usual class: inhibitors. A549 ARE-Fluc cells, CellTiter-Fluor viability, 18-24 h
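A549 ARE_Fluc cells in 5% FBS OPTI-MEM were exposed to compounds in concentration-response for 18-24 h at 37 deg C. Viability was read by CellTiter-Fluor fluorescence (Ex 405/Em 525) after 30 min, before the luciferase read.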
KB-3-1 cytotox: kills parental KB-3-1 adenocarcinoma cells | KB-3-1 viability, CellTiter-Glo ATP luminescence, 72 h | Potency, µM (highest dose often 46.1 µM), most hits filed as cytotoxic | AID 1347075 | hit rate 1.4% among 400,000; also: nearly all actives have a fitted effect of over 60% in size
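Cells are dispensed, compounds pinned in, plates held at 37 °C for 72 h, then CellTiter-Glo is added and luminescence read after 10 minutes. Cell line: parental KB-3-1 in phenol-red-free DMEM, 10% FBS.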
KB-V1 MDR tox: KB-V1 MDR subline cytotoxicity | hit rate 3.4% among 400,000 | AID 1347076 | KB-V1 MDR cells viability, CellTiter-Glo, 72 h | Potency, µM (highest dose often 46.1 µM), usual class: cytotoxic; also: nearly all actives have a fitted effect of over 60% in size
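qHTS viability screen in drug-selected KB-V1 MDR cells: 72 h compound treatment at 37 degrees C, ATP luminescence end point.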
FLuc enzyme inh: firefly luciferase inhibition, Nrf2 hit validation; shares compounds with Nrf2 block; purified firefly luciferase, luminescence inhibition; Potency, µM (titrated, usually from 57.5 µM), most hits filed as inhibitors; hit rate 4% among 1,400; AID 720522; also: nearly all actives have a fitted effect of over 65% in size
A549 tox-2: toxic to A549 ARE-Fluc cells in Nrf2 counterscreen | shares compounds with Nrf2 block | A549 ARE-Fluc cells, cytotoxicity counterscreen | Potency, µM (titrated, usually from 46.1 µM), hits mostly inhibitors | hit rate 2% among 1,400;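 also: cells exposed to compounds for 18 to 24 hours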
ARE-Fluc inh: confirmation of Nrf2 inhibitors in A549 ARE reporter cells. shares compounds with Nrf2 block. A549 ARE-firefly luciferase reporter, luminescence. Potency, µM (doses to about 46.1 µM), most hits filed as inhibitors. hit rate 74% among 1,400. AID 720524; also: nearly all actives have a fitted effect of over 65% in size
Of the large screens only hits and unclear results are named; the others gave an inactive call (follow-up assays come after a bar, where shown). Unless noted, calls follow the shape of the dose curve; as a rule, active = well fitted curve in the direction sought with a large enough effect; inconclusive = small, poorly fitted or top-dose-only effect, or another doubt; inactive = no such curve, though single readings can be large; an effect the other way counts as inactive or inconclusive.

CCn1c(=O)c(NC(=O)c2ccccc2)c2n(c1=S)CCCCC2	none (no result: Nrf2 block)
CCCc1cc(C(=O)N2CCCC(C(=O)c3cccc4ccccc34)C2)n(C)n1 (centres undefined)	Nrf2 block inconclusive, KB-V1 MDR tox inconclusive
Cc1ccc(N(C(=O)Cn2nnc(-c3ccc(C)o3)n2)C(C(=O)NC2CCCC2)c2ccncc2)cc1 (centres undefined)	none
C[C@@H]1CCCN1c1cccc2c1S(=O)(=O)N1CC[C@@H](C1)O2	none (no result: Nrf2 block, Giardia killer, A549 tox-1, KB-3-1 cytotox, KB-V1 MDR tox)
COc1cccc(NC(=O)Nc2ccc3nc(N4CCN(C)CC4)cc(C)c3c2)c1	A549 tox-1 inconclusive (no result: Nrf2 block, Giardia killer)
O=C(NC(=S)NNC(=O)c1cnccn1)c1ccc(Cl)cc1	Nrf2 block 5.8µM | FLuc enzyme inh inactive | A549 tox-2 inactive | ARE-Fluc inh 5.8µM
O=C(Nc1cccn(Cc2c(Cl)cccc2Cl)c1=O)c1ccccc1Cl	Nrf2 block 1.46µM, KB-3-1 cytotox inconclusive, KB-V1 MDR tox 5.8µM | FLuc enzyme inh inactive | A549 tox-2 inactive | ARE-Fluc inh 9.2µM
COc1cccc(/C=C2\CC3(OC(=O)C4CCCC4)CCCN2C3)c1 (centres undefined)	none (no result: Nrf2 block, Giardia killer, A549 tox-1, KB-3-1 cytotox, KB-V1 MDR tox)
COc1ccc(CNC(=O)c2cc(C3CC3)nc3c2cnn3C(C)C)cc1	Nrf2 block inconclusive
Fc1cc2nccnc2cc1N1CCSCC1	none (no result: Nrf2 block)
Cc1cc(C)c2c(N)c3cccc(C)c3nc2n1	Nrf2 block 7.31µM, KB-3-1 cytotox 7.31µM, KB-V1 MDR tox 8.2µM | FLuc enzyme inh inactive | A549 tox-2 inactive | ARE-Fluc inh 3.26µM
CC(=O)CC[C@@H]1CC[C@]2(CCCN(S(=O)(=O)c3ccccc3)C2)O1	none (no result: Nrf2 block, Giardia killer, A549 tox-1, KB-3-1 cytotox, KB-V1 MDR tox)
Cc1c(Cl)cccc1NC(=O)c1ncn(-c2ccccc2)n1	Nrf2 block inconclusive, KB-V1 MDR tox inconclusive (no result: Giardia killer)
Cc1ccc(-n2nc3c(=O)n(C(C)C(=O)NCc4ccc(OC(C)C)cc4)nc(C)c3c2C)cc1 (centres undefined)	Nrf2 block 1.8µM (no result: Giardia killer, KB-3-1 cytotox, KB-V1 MDR tox) | FLuc enzyme inh inactive | A549 tox-2 inactive | ARE-Fluc inh 8.2µM
COc1cccc2c1C(=O)c1c(O)c3c(c(O)c1C2=O)CC(O)(C(=O)CO)CC3OC1CC(N(C)C)C(O)C(C)O1 (centres undefined)	Nrf2 block 0.461µM, A549 tox-1 inconclusive, KB-3-1 cytotox inconclusive, KB-V1 MDR tox 13µM | FLuc enzyme inh inconclusive | A549 tox-2 inconclusive | ARE-Fluc inh 0.259µM
Cn1nc(C(C)(C)C)cc1C(=O)NCc1ccc2c(c1)OCO2	Nrf2 block 1.84µM, KB-V1 MDR tox inconclusive | FLuc enzyme inh inactive | A549 tox-2 inactive | ARE-Fluc inh 3.66µM
COCCn1c(CN2CCN(c3cccc(Cl)c3)CC2)nc2c1c(=O)n(C)c(=O)n2C	Nrf2 block 6.51µM, KB-V1 MDR tox inconclusive | FLuc enzyme inh inactive | A549 tox-2 inactive
Cc1ccc(C)c(OCc2ccc(C(=O)Nc3ccc([N+](=O)[O-])cn3)o2)c1	Nrf2 block 2.91µM, KB-3-1 cytotox inconclusive, KB-V1 MDR tox inconclusive | FLuc enzyme inh inactive | A549 tox-2 inactive | ARE-Fluc inh 5.17µM
COc1cc2c(oc(=O)c3cc(C)cc(OC)c32)c2c(C3OC(C)C(O)C(C)(O)C3O)ccc(O)c12 (centres undefined)	Nrf2 block 1.3µM, A549 tox-1 5.8µM, KB-3-1 cytotox inconclusive, KB-V1 MDR tox inconclusive | FLuc enzyme inh inactive | A549 tox-2 inconclusive | ARE-Fluc inh 1.8µM
CSc1nc2sc3c(c2c(=O)n1-c1ccccc1C)CCCC3	KB-3-1 cytotox inconclusive, KB-V1 MDR tox inconclusive (no result: Nrf2 block, Giardia killer)
CCOC(=O)OCC(=O)C1(O)CCC2C3CCC4=CC(=O)CCC4(C)C3C(O)CC21C (centres undefined)	Nrf2 block 0.206µM, KB-3-1 cytotox inconclusive | FLuc enzyme inh inactive | A549 tox-2 inactive
CC(C)Cn1c(N)c(C(=O)COC(=O)/C=C/c2ccccc2)c(=O)n(C)c1=O	Nrf2 block 6.5µM, A549 tox-1 inconclusive, KB-3-1 cytotox inconclusive | FLuc enzyme inh inactive | A549 tox-2 inactive | ARE-Fluc inh 7.3µM
CCCN(CCC)c1nc(N)nc(C#N)n1	KB-V1 MDR tox inconclusive (no result: PI4K2A inh)
CC(C)CN1C(=O)C[C@]2(C(=O)N(C)c3ccc(NS(=O)(=O)C4CC4)cc32)C1c1ccccc1 (some centres undefined)	none (no result: Nrf2 block, Giardia killer, A549 tox-1, KB-3-1 cytotox, KB-V1 MDR tox)
C=C1CCN(C(CC(C)C)C(=O)NN2CCOCC2)S(=O)(=O)c2ccccc21 (centres undefined)	none (no result: PI4K2A inh, KB-3-1 cytotox, KB-V1 MDR tox)
Cc1nc2ccc(NC(=O)c3cc(S(=O)(=O)N(C)c4ccccc4)ccc3Cl)cc2s1	Nrf2 block 5.2µM, KB-3-1 cytotox inconclusive, KB-V1 MDR tox inconclusive | FLuc enzyme inh inactive | A549 tox-2 inactive | ARE-Fluc inh inconclusive
CC(=O)N1c2ccc(S(=O)(=O)N3CCC(C(=O)N4CCN(c5ccc(Cl)cc5)CC4)CC3)cc2CC1C (centres undefined)	Nrf2 block 5.2µM | FLuc enzyme inh inactive | A549 tox-2 inactive
NC(=S)N/N=C/c1ncc(C(F)(F)F)cc1Cl	Nrf2 block 4.11µM, A549 tox-1 inconclusive | FLuc enzyme inh inactive | A549 tox-2 inconclusive | ARE-Fluc inh 5.17µM
